Among all 39,000 compounds or so, about 220 (0.56%) showed activity. Only a selection was taken, and actives are over-represented in it overall.
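Note: Wild-type cells incubated without shaking, value is the mean of two biological replicates.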

The test system of the experiment is Escherichia coli K-12 BW25113. Nature of the experiment: relative growth (OD600 normalised to plate interquartile mean) (fraction); higher = less growth inhibition, active = 0.2 or less. The conditions noted are these: 50 µM; LB; incubation time: overnight (16-24 h).
With `Cc1ccc(S(=O)(=O)Nc2ccc3c(c2)C(=O)N([C@@H](C)CO)C[C@H](C)[C@H](CN(C)S(C)(=O)=O)OCCCC[C@@H](C)O3)cc1`, the relative growth was 1 (inactive).

For the compound `C[C@H](O)CC1=C[C@H](O)[C@@H](C)OC1=O`, the relative growth was 1.01 (inactive).

On to `COc1ccc(CN(C)C[C@@H]2Oc3c(NC(=O)Nc4ccc(C(F)(F)F)cc4)cccc3C(=O)N([C@@H](C)CO)C[C@H]2C)cc1`, for which the relative growth was 0.818 (inactive).

As for `Cc1noc(C)c1S(=O)(=O)Nc1ccc2c(c1)CC(=O)N([C@@H](C)CO)C[C@@H](C)[C@H](CN(C)S(C)(=O)=O)O2`, the relative growth is 0.975 (inactive).

Take `NCCCC[C@H](NC(=O)[C@@H](NC(=O)[C@H](Cc1c[nH]c2ccccc12)NC(=O)[C@H](CCCCN)NC(=O)[C@H](CCCCN)NC(=O)[C@H](Cc1c[nH]c2ccccc12)NC(=O)[C@H](Cc1c[nH]c2ccccc12)NC(=O)[C@H](CCCCN)NC(=O)[C@@H](N)CCCCN)C(c1ccccc1)c1ccccc1)C(N)=O`: the relative growth is 0.149 (active).

As to `COC1=C(OC)C(=O)C(CCCCCCCCCCO)=C(C)C1=O`, the relative growth is 1.05 (inactive).

Take `Oc1c(Cl)cc(Cl)cc1Sc1cc(Cl)cc(Cl)c1O`: the relative growth was 0.202 (inactive).

Regarding `CC1COc2c(C3(N)CC3)c(F)cc3c(=O)c(C(=O)O)cn1c23.CS(=O)(=O)O` (stereo not drawn), the relative growth is 0.0476 (active).

As to `O=C(C[C@H]1C[C@@H]2c3cc(NC(=O)C4CCOCC4)ccc3O[C@@H]2[C@@H](CO)O1)NCc1cc(F)ccc1F`, the relative growth is 0.984 (inactive).

For the compound `Cc1ccc(S(=O)(=O)N(C)C[C@@H]2Oc3c(NC(=O)c4ccncc4)cccc3C(=O)N([C@@H](C)CO)C[C@H]2C)cc1`, the relative growth was 0.999 (inactive).

`C[C@@H]1CCCCO[C@@H](CN(C)C(=O)NC2CCCCC2)[C@@H](C)CN([C@H](C)CO)C(=O)c2cc(NC(=O)C3CCCCC3)ccc2O1`: the relative growth is 1.02 (inactive).

As to `C[C@@H](O)[C@H]1C(=O)N2C(C(=O)O)=C(SCCNC=N)C[C@H]12`, the relative growth is 1.01 (inactive).

For `C[C@H]1CCCCO[C@H](CN(C)Cc2ccccc2)[C@@H](C)CN([C@@H](C)CO)C(=O)c2cc(NC(=O)Nc3cccc4ccccc34)ccc2O1`, the relative growth was 0.996 (inactive).

For `C[C@H](NC(=O)[C@@H](Cc1ccc2ccccc2c1)NC(=O)[C@@H](C)N)C(=O)N[C@@H](Cc1c[nH]c2ccccc12)C(=O)N[C@H](Cc1ccccc1)C(=O)N[C@@H](CCCCN)C(N)=O`, the relative growth was 0.98 (inactive).

Take `CN(C)c1ccc(O)c2c1CC1CC3C(N(C)C)C(O)=C(C(N)=O)C(=O)C3(O)C(O)=C1C2=O.Cl` (stereo not drawn): the relative growth is 0.0626 (active).

With `C[C@@H](O)c1cccc(C(F)(F)F)c1`, the relative growth was 0.986 (inactive).

For the compound `COc1cc(Cc2cnc(N)nc2N)cc(OC)c1OC`, the relative growth was 0.044 (active).

For `C[C@@H]1CCCCO[C@H](CN(C)Cc2ccccc2)[C@@H](C)CN([C@@H](C)CO)C(=O)c2cc(NS(=O)(=O)c3ccc(Cl)cc3)ccc2O1`, the relative growth was 0.981 (inactive).

Take `CCCCCCCCCCCCC[N+](C)(C)Cc1ccccc1`: the relative growth is 0.0319 (active).

With `CCOC(=O)/C(=N/O)c1csc(N)n1`, the relative growth was 0.997 (inactive).

`COC(=O)C1=C[C@@H](O)[C@@H](O)[C@H](O[C@@H]2O[C@H](COC(=O)/C=C/c3ccccc3)[C@@H](O)[C@H](O)[C@H]2O)C1`: the relative growth was 0.984 (inactive).

Regarding `C[C@@H]1CCCCO[C@@H](CN(C)C(=O)C2CCCCC2)[C@@H](C)CN([C@H](C)CO)C(=O)c2cc(NC(=O)CCC(F)(F)F)ccc2O1`, the relative growth is 0.92 (inactive).

`C=CC1=C(C(=O)O)N2C(=O)[C@@H](NC(=O)/C(=N\O)c3csc(N)n3)[C@H]2SC1`: the relative growth is 0.0321 (active).

Regarding `C[C@H](CO)N1C[C@H](C)[C@@H](CN(C)C)Oc2ccc(NS(C)(=O)=O)cc2CC1=O`, the relative growth was 0.983 (inactive).

With `CO[C@@H]1CN(C)C(=O)c2cc(NC(=O)c3ccc(F)cc3)ccc2OC[C@@H](C)N(C(=O)CN(C)C)C[C@H]1C`, the relative growth is 0.988 (inactive).

Turning to `O=C(NCC(F)(F)F)[C@@H]1[C@@H](CO)[C@@H]2Cn3c(cccc3=O)[C@@H]2N1C(=O)C1CCC1`, the relative growth was 1 (inactive).

Regarding `CS(=O)(=O)c1cc(F)ccc1N`, the relative growth was 0.965 (inactive).

As to `C/C=C/c1ccc2c(c1)O[C@@H](CN(C)C(=O)c1ccc3c(c1)OCO3)[C@@H](C)CN([C@H](C)CO)S2(=O)=O`, the relative growth is 1.01 (inactive).

`C[C@@H]1CN([C@H](C)CO)C(=O)c2cccc(NC(=O)Nc3cccc4ccccc34)c2O[C@H]1CN(C)S(=O)(=O)c1ccccc1`: the relative growth was 0.987 (inactive).

For `Cc1noc(C)c1NC(=O)Nc1ccc2c(c1)C(=O)N([C@H](C)CO)C[C@@H](C)[C@@H](CN(C)C(=O)NC1CCCCC1)OCCCC[C@H](C)O2`, the relative growth is 1.02 (inactive).

With `C[C@H]1CCCCO[C@@H](CN(C)S(=O)(=O)c2ccc(Cl)cc2)[C@@H](C)CN([C@@H](C)CO)C(=O)c2cc(NC(=O)NC3CCCCC3)ccc2O1`, the relative growth is 1 (inactive).

For the compound `COC1=C(N)C(=O)c2nc(-c3nc(C(=O)O)c(C)c(-c4ccc(OC)c(OC)c4O)c3N)ccc2C1=O`, the relative growth was 0.038 (active).

In the case of `COc1ccc(C(=O)O)c(O)c1OC`, the relative growth is 1.03 (inactive).

Regarding `Cc1noc(C)c1NC(=O)N(C)C[C@H]1OCCCC[C@H](C)Oc2ccc(NC(=O)c3ccccc3)cc2C(=O)N([C@@H](C)CO)C[C@H]1C`, the relative growth is 0.98 (inactive).

On to `C[C@@H]1CCCCO[C@@H](CN(C)C(=O)Nc2ccc3c(c2)OCO3)[C@H](C)CN([C@H](C)CO)C(=O)c2cc(NS(=O)(=O)c3ccc(F)cc3)ccc2O1`, for which the relative growth was 1.01 (inactive).

For the compound `CNC[C@H]1Oc2cc(C#CCN(C)C)ccc2S(=O)(=O)N([C@H](C)CO)C[C@@H]1C`, the relative growth was 1.02 (inactive).

Take `Nc1ccc(/C=C/c2ccccc2)cc1`: the relative growth was 0.999 (inactive).

For `CCOC(=O)c1ccc(N2NC(=O)/C(=C/c3ccc([N+](=O)[O-])o3)C2=O)cc1`, the relative growth is 0.984 (inactive).

In the case of `Cc1ccc(S(=O)(=O)N(C)C[C@H]2OCCCC[C@@H](C)Oc3ccc(NC(=O)Nc4c(C)noc4C)cc3C(=O)N([C@@H](C)CO)C[C@@H]2C)cc1`, the relative growth was 0.961 (inactive).

Consider `Cc1noc(C)c1S(=O)(=O)Nc1ccc2c(c1)C(=O)N([C@H](C)CO)C[C@@H](C)[C@H](CN(C)S(=O)(=O)c1ccc(Cl)cc1)O2`, for which the relative growth was 1 (inactive).

In the case of `N#CC1C(=O)NC(=O)N=C1Nc1ccccc1` (stereo not drawn), the relative growth is 0.981 (inactive).

Consider `CN(C)CCOC(c1ccccc1)c1ccccc1.Cn1c(=O)c2[nH]c(Cl)nc2n(C)c1=O`, for which the relative growth was 0.0491 (active).

Turning to `C[C@@H]1CN([C@H](C)CO)C(=O)c2cc(NS(=O)(=O)c3ccc(F)cc3)ccc2O[C@@H](C)CCCCO[C@@H]1CN(C)Cc1ccc(C(=O)O)cc1`, the relative growth was 1 (inactive).

Regarding `COC(=O)N/N=C/c1c[n+]([O-])c2ccccc2[n+]1[O-]`, the relative growth is 0.0462 (active).

Consider `COCCNC(=O)C[C@H]1C[C@H]2c3cc(NS(C)(=O)=O)ccc3O[C@H]2[C@H](CO)O1`, for which the relative growth is 1.01 (inactive).

For the compound `Oc1ccc(Cl)c2cccnc12`, the relative growth is 0.0534 (active).

With `O=C(O)c1c(O)c2c([nH]c1=O)CCCC2`, the relative growth was 0.104 (active).

`Cc1ccc(S(=O)(=O)O)cc1.NC1CCN(c2nc3c(cc2F)c(=O)c(C(=O)O)cn3-c2ccc(F)cc2F)C1.O` (stereo not drawn): the relative growth is 0.0925 (active).

Consider `CO[C@@]1(NC(=O)[C@@H](C(=O)O)c2ccc(O)cc2)C(=O)N2C(C(=O)O)=C(CSc3nnnn3C)CO[C@@H]21`, for which the relative growth is 0.983 (inactive).

With `Nc1nc(=O)c2nc(Br)n([C@@H]3O[C@@H]4COP(=O)(O)O[C@H]4[C@H]3O)c2[nH]1`, the relative growth is 1.03 (inactive).

As for `CC(C)(O/N=C(\C(=O)N[C@@H]1C(=O)N2C(C(=O)O)=C(C[n+]3ccccc3)CS[C@H]12)c1csc(N)n1)C(=O)O`, the relative growth is 0.0433 (active).

Consider `CCC(=O)Nc1cnc(OC)nc1OC`, for which the relative growth was 1.01 (inactive).

For the compound `C[C@H]1CN([C@@H](C)CO)C(=O)Cc2cc(NS(=O)(=O)c3ccccc3)ccc2O[C@@H]1CN(C)S(C)(=O)=O`, the relative growth is 0.961 (inactive).

As to `CCn1nc(C(=O)O)c(=O)c2cc3c(cc21)OCO3`, the relative growth is 0.0537 (active).

With `C[C@@H]1CN([C@H](C)CO)C(=O)c2cc(NS(=O)(=O)c3ccccc3)ccc2O[C@@H]1CN(C)CC1CC1`, the relative growth was 1 (inactive).

As to `O=C(O)c1cccc(-c2ccco2)c1`, the relative growth is 1.01 (inactive).

For the compound `CO/N=C(\C(=O)N[C@@H]1C(=O)N2C(C(=O)O)=C(C)CS[C@H]12)c1csc(N)n1`, the relative growth is 0.0368 (active).

Turning to `Nc1c2ccccc2nc2ccccc12`, the relative growth was 0.0461 (active).

The record behind these values is the supplement of paper PMC9446081.
